Assay [1] is described as follows: BET inhibitor-based combinations targeting novel dependencies in MECOM-rearranged (r) AML: SET-2 cell line (AID 2202231). Further: nearly all actives have a fitted effect of over 35% in size.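 On viability: plate controls were DMSO treated cells for no effect and wells without cells for full effect.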 The settings on record: SET-2 AML cells viability, CellTiter-Glo luminescence, 48 h; viability: hits give low values, concentration not given here. The method in brief: (§1)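 500 cells/well; 11-pt dose curve; 48 h, standard incubator; CellTiter-Glo luminescence after 15 min RT; DMSO/empty-well normalization; AUC plus Z-AUC (mean-centered within each line).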
Background: In ATP-based viability assays light output follows the ATP content of the culture.

Assay [2] is described as follows: BET inhibitor-based combinations targeting novel dependencies in MECOM-rearranged (r) AML: HNT-34 cell line (AID 2202234). Further: nearly all actives have a fitted effect of over 35% in size. An outline of the steps:
(§2)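 Cells were plated at 500 per well and exposed to each drug across an 11-point dose range for 48 hr at standard incubator conditions. Viability was read by CellTiter-Glo luminescence, and activity was expressed as AUC and per-cell-line Z-transformed AUC.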

A short description of assay [3]: BET inhibitor-based combinations targeting novel dependencies in MECOM-rearranged (r) AML: AML-191 cell line (AID 2202236; further: nearly all actives have a fitted effect of over 35% in size). An outline of the steps:
as §1

Assay [4] can be described thus: BET inhibitor-based combinations targeting novel dependencies in MECOM-rearranged (r) AML: AML-194 cell line (AID 2202237; further: nearly all actives have a fitted effect of over 40% in size). The method in brief: as §1
Assay [5] is described as follows: BET inhibitor-based combinations targeting novel dependencies in MECOM-rearranged (r) AML: UCSD-AML1 cell line (AID 2202235). Further: nearly all actives have a fitted effect of over 40% in size. An outline of the steps: as §2
Assay [6] in a line: BET inhibitor-based combinations targeting novel dependencies in MECOM-rearranged (r) AML: OCI-AML3 cell line (AID 2202232). Further: nearly all actives have a fitted effect of over 35% in size. The settings on record: Potency: OCI-AML3 viability. The method in brief: as §1
Assay [7] in a line: BET inhibitor-based combinations targeting novel dependencies in MECOM-rearranged (r) AML: MV-4-11 cell line (AID 2202233). Further: nearly all actives have a fitted effect of over 45% in size. An outline of the steps:
as §2

For orientation: viability means a read-out of living cells in per cent, often relative to untreated cells.

Each structure is given as a SMILES string. Results filed as inconclusive are left out. Calls of active or inactive are those of the source. The call rests on the fitted dose curve; in most records, active means well fitted curve in the direction sought with a large enough effect; inconclusive means small, poorly fitted or top-dose-only effect, or another doubt; inactive means no such curve, though single readings can be large; an effect the other way counts as inactive or inconclusive.
Potency means the concentration at half of the fitted maximal effect.

On to `O=C1NC(=O)[C@@H](c2cn3c4c(cccc24)CCC3)[C@@H]1c1c[nH]c2ccccc12`, for which the Potency was 1.32 µM (active) in assay [1], 0.934 µM (active) in assay [2], 0.934 µM (active) in assay [3] and 0.934 µM (active) in assay [4].

Regarding `O=S(=O)(c1cccc2cnccc12)N1CCCNCC1`, in assay [1], the viability is 101% (inactive). Further, the Potency entry in assay [2], in assay [3] and in assay [4] was “inactive” throughout.

Take `COc1ccc2nc(S(=O)Cc3ncc(C)c(OC)c3C)[nH]c2c1` (stereo not drawn): the viability in assay [1] is 95.9% (inactive). In addition, the Potency entry in assay [5], in assay [3] and in assay [4] was “inactive” in each case.

For `CC/C(=C(/CC)c1ccc(O)cc1)c1ccc(O)cc1`, the Potency in assay [1] was 20.9 µM (active). For the same molecule, the Potency result in assay [5] is “inactive”.

As for `CN[C@@H](C)C(=O)N[C@H](C(=O)N1CCC[C@H]1c1nc(C(=O)c2ccc(F)cc2)cs1)C1CCCCC1`, the Potency in assay [1] is 16.6 µM (active); in assay [5] it was 20.9 µM (active).

With `[2H]C([2H])([2H])C(O)([C@@H](C)/C=C/[C@@H](C)[C@H]1CC[C@H]2/C(=C/C=C3C[C@@H](O)C[C@H](O)C3)CCC[C@]12C)C([2H])([2H])[2H]`, the viability in assay [1] is 79.5% (inactive). In addition, the Potency in assay [3] is 14.8 µM (active).

In the case of `CCc1ccc2nc(Nc3cc(Cc4ccccc4)nc(NC4CCC(O)CC4)n3)sc2c1` (stereo not drawn), the Potency in assay [6] and in assay [7] was 18.6 µM (active) each time.

Take `CONC(=O)Nc1ccc(-c2sc3c(c2CN(C)Cc2ccccc2)c(=O)n(-c2ccccc2)c(=O)n3Cc2c(F)cccc2F)cc1`: in assay [1], the viability is 104% (inactive). The Potency entry in assay [5] and in assay [3] was “inactive” in each case.

On to `CCCCC[C@H](O)C=C[C@H]1[C@H](O)CC(=O)[C@H]1CC=CCCCC(=O)O`, for which, in assay [6], the Potency was 5.9 µM (active).

In the case of `Cc1nc(NC(=O)N2CCC[C@H]2C(N)=O)sc1-c1csc(C(C)(C)C)n1`, the viability in assay [1] is 98.3% (inactive). The Potency result in assay [2] was “inactive”. The Potency in assay [3] is 16.6 µM (active).

Take `COC(=O)[C@H]1[C@@H](O)[C@@]2(O)c3c(OC)cc(O[C@@H]4O[C@@H]([C@@H](O)CO)CO[C@H]4OC)cc3O[C@@]2(c2ccc(OC)cc2)[C@@H]1c1ccccc1`: in assay [1], the viability was 77.8% (inactive). Moreover, the Potency entry in assay [3] is “inactive”.

On to `Cc1cc(Nc2ncnc3ccc(NC4=NC(C)(C)CO4)cc23)ccc1Oc1ccn2ncnc2c1`, for which the Potency in assay [1] is 20.9 µM (active). The Potency entry in assay [5] is “inactive”.

As for `CC(C)C[C@H](NC(=O)c1cc2ccccc2s1)C(=O)N1CCN(C(=O)[C@H](CO)NS(=O)(=O)c2ccc(Cl)cc2Cl)CC1`, the Potency in assay [6] was 18.6 µM (active); in assay [7] it was 23.5 µM (active); in assay [2], 26.3 µM (active).

In the case of `C[C@@H]1CC2C3C[C@H](F)C4=CC(=O)C=C[C@]4(C)[C@@]3(F)[C@@H](O)C[C@]2(C)[C@@]1(OC(=O)c1ccco1)C(=O)SCF` (stereo partly drawn), the Potency in assay [6] and in assay [7] was 20.9 µM (active) in each case.

`CCOc1ccc(Cc2cc([C@@H]3O[C@H](CO)[C@@H](O)[C@H](O)[C@H]3O)ccc2Cl)cc1`: the viability in assay [1] was 95% (inactive). The Potency result in assay [2] and in assay [4] was “inactive” each time.

Take `CC(C)c1cnn2c(NCc3ccccc3)cc(NCCCCCCN)nc12`: the Potency is 23.5 µM (active) in assay [6] and 18.6 µM (active) in assay [7].

Consider `O=c1cc(-c2cccc3c2Sc2ccccc2S3)oc(N2CCOCC2)c1`, for which the Potency in assay [6] is 13.2 µM (active); in assay [7], 18.6 µM (active).

Take `O=c1[nH]nc2c3c(cccc13)NC(CN1Cc3ccccc3C1)=N2`: the Potency in assay [6] and in assay [7] was 16.6 µM (active) each time.

Take `CNC(=O)CCc1cc(-c2ccc(-c3ccc(C(F)(F)F)cc3)cc2)n(-c2ccc(N3CCNCC3)cc2)n1`: the Potency was 7.42 µM (active) in assay [1], 8.33 µM (active) in assay [2], 5.9 µM (active) in assay [3] and 7.42 µM (active) in assay [4].

Regarding `COc1ccc2c(c1)C(c1ccc(F)cc1)=C(CN1CCCC1)CO2`, the viability in assay [1] is 95.4% (inactive). The Potency result in assay [5], in assay [3] and in assay [4] was “inactive” throughout.

As for `CC1Oc2cc(cnc2N)-c2c(nn(C)c2C#N)CN(C)C(=O)c2ccc(F)cc21` (stereo not drawn), the viability in assay [1] is 105% (inactive). In addition, the Potency in assay [5] is 20.9 µM (active).

With `Cc1cc(Nc2cc(N)ncn2)c(=O)n2c1C(=O)NC21CCCCC1`, the viability in assay [1] was 117% (inactive). Further, the Potency entry in assay [5] and in assay [4] was “inactive” in each case.

In the case of `O=C(NO)c1cnc(NC2(c3cccc(F)c3)CCCCC2)nc1`, the Potency in assay [1] was 9.34 µM (active); in assay [3] it was 10.5 µM (active).

For the molecule `CO[C@H]1/C=C/O[C@@]2(C)Oc3c(C)c(O)c4c(O)c(c(/C=N/N5CCN(C)CC5)c(O)c4c3C2=O)NC(=O)/C(C)=C\C=C\[C@H](C)[C@H](O)[C@@H](C)[C@@H](O)[C@@H](C)[C@H](OC(C)=O)[C@@H]1C`, the viability in assay [1] was 90.8% (inactive). Further, the Potency entry in assay [5], in assay [3] and in assay [4] was “inactive” each time.

For the molecule `COC[C@@H](c1ccc(C(F)(F)F)cc1)N1CCN(C2(C)CCN(C(=O)c3c(C)ncnc3C)CC2)C[C@@H]1C`, in assay [1], the viability was 111% (inactive). The Potency entry in assay [5], in assay [3] and in assay [4] was “inactive” throughout.

Values taken from PubChem BioAssay (NCATS).
